# Reference: PubChem BioAssay (EPA / NIEHS)
# The source made the active and inactive calls. Rule for the calls: active = hit-call score of the fitted dose curve at least 0.9, where 1 is the maximum; inactive = score below 0.9.
# Tested on: TTR (gene 7276)
# Experiment: CCTE_GLTED_hTTR_0.125uM: CCTE's human Transthyretin (hTTR) Inhibition Assay, with 0.125uM TTR, Great Lakes Toxicology and Ecology Division (GLTED) Lab (AID 2284431);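 note: hits lower the fluorescence signal relative to DMSO baseline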
# In short: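 Activity is defined as decreased ANSA fluorescence (ex 380, em 475) from human transthyretin, 0.125uM, following 2-hour chemical exposure in a cell-free setup, with DMSO as baseline.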
row,Compound,AC50
1,CCCCC(CC)COC(=O)c1ccc(O)cc1 (configuration not stated),0.434 µM (active)
2,OCc1cccc(Oc2ccccc2)c1,12.2 µM (active)
3,Nc1ccc2cc(S(=O)(=O)O)cc(O)c2c1N=Nc1ccccc1C(F)(F)F,0.0397 µM (active)
4,O=C(Nc1ccc2c(O)c(N=Nc3ccc(N=Nc4ccc(S(=O)(=O)O)cc4)cc3)c(S(=O)(=O)O)cc2c1)c1ccccc1,9.92 µM (active)
5,COc1ccc(N=Nc2cc(C)c(N=Nc3ccc(S(=O)(=O)O)cc3)cc2OC)cc1,0.385 µM (active)
6,C=C[Si]1(C)O[Si](C)(C=C)O[Si](C)(C=C)O[Si](C)(C=C)O1 (configuration not stated),50 µM (active)
7,CCCCCCC(CO)CCCC (configuration not stated),46.7 µM (active)
8,Oc1ccc2cc(SSc3ccc4cc(O)ccc4c3)ccc2c1,0.113 µM (active)
9,Cc1ccc(S(=O)(=O)Oc2ccc(N=Nc3ccc(-c4ccc(N=Nc5c(O)ccc6cc(S(=O)(=O)O)cc(S(=O)(=O)O)c56)c(C)c4)cc3C)cc2)cc1,0.912 µM (active)
10,Nc1ccccc1[N+](=O)[O-],20.3 µM (active)
11,N[C@@H](Cc1cc(I)c(Oc2cc(I)c(O)c(I)c2)c(I)c1)C(=O)O,0.0822 µM (active)
12,BrCc1cccc(Oc2ccccc2)c1,4.22 µM (active)
13,CCCCCCCCc1ccc(S(=O)(=O)O)cc1,2.97 µM (active)
14,CC(C)CCCCCCCCCCCCCCC(=O)O,0.891 µM (active)
15,O=[N+]([O-])c1ccc(O)cc1C(F)(F)F,0.111 µM (active)
16,Cc1cc(S(=O)(=O)O)ccc1N=Nc1c(O)ccc2ccccc12,0.079 µM (active)
17,CC(C)c1ccccc1O,32.4 µM (active)
